The values below come from PubChem BioAssay (NCATS).

The structures appear in SMILES notation. Values joined by “and” are separate entries in the source; they are usually repeats but may differ in a detail not shown here. Equal entries are not always repeated. Records with an inconclusive call do not appear. Values without a mark were called inactive. Active and inactive are the calls of the source. Calls come from the whole dose curve; as a rule, active = well fitted curve in the direction sought with a large enough effect; inconclusive = small, poorly fitted or top-dose-only effect, or another doubt; inactive = no such curve, though single readings can be large; an effect the other way counts as inactive or inconclusive.

For assay [1], the target named is Cellular tumor antigen p53 (Homo sapiens) (UniProt P04637). Put plainly: Primary qHTS for small molecule compounds that upregulate eGFP-tagged delta133p53alpha (in N-terminal) cells. (AID 2060322).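 For activation: series mostly up to about 56 µM; 0% = DMSO vehicle and 100% = reference activator.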 Note: nearly all actives have a fitted effect of over 75% in size. Note: potency is the fitted concentration of half-maximal effect. As to conditions: NCI-H358 eGFP-delta133p53alpha fluorescence, 24 h; activation: stronger effect = higher value. The essentials: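 NCI-H358 cells pre-induced 24 h with 10 ng/ml doxycycline to express N-terminal eGFP-delta133p53alpha, then dosed 24 h at 37C without doxycycline; fixed, Hoechst-stained, GFP intensity by laser scanning cytometry, normalized to DMSO (0%) and 57.5 uM 5-azacytidine (100%).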
Chain of Cellular tumor antigen p53 (Homo sapiens) (P04637 whole entry, looked up): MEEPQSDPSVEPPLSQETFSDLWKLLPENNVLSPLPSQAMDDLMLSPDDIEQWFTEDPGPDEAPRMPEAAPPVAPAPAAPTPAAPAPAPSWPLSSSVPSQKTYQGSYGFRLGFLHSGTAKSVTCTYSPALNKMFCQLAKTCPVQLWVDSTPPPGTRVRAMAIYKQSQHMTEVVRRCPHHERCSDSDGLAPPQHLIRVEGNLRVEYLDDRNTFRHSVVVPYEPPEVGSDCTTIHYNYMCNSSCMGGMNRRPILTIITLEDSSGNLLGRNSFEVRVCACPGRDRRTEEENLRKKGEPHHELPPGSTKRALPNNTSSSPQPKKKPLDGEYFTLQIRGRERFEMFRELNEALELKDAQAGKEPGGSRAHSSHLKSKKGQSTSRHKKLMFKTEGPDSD
On the technique in general: qHTS replaces the single test concentration by a dilution series.

Assay [2] addresses Aldehyde dehydrogenase, mitochondrial (Homo sapiens) (UniProt P05091). Nature of the assay: qHTS for Inhibitors of the Aldehyde Dehydrogenase Family (ALDH2) Primary screen (AID 2061308).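 Note: plate controls were vehicle for no effect and reference inhibitor for full effect; nearly all actives have a fitted effect of over 55% in size.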
Assay [3] has as its target Retinaldehyde dehydrogenase 3 (Homo sapiens) (UniProt P47895). Nature of the assay: qHTS for Inhibitors of the Aldehyde Dehydrogenase Family (ALDH1A3) Primary screen (AID 2061315).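 Note: plate controls were DMSO vehicle for no effect and reference inhibitor for full effect.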
A short description of assay [4]: BET inhibitor-based combinations targeting novel dependencies in MECOM-rearranged (r) AML: SET-2 cell line (AID 2202231).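 For viability: plate controls were DMSO treated cells for no effect and wells without cells for full effect.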 Note: nearly all actives have a fitted effect of over 35% in size. Note: potency is the fitted concentration of half-maximal effect. The conditions noted are these: SET-2 AML cells viability, CellTiter-Glo luminescence, 48 h; viability: stronger effect = lower value, concentration not given here. The procedure, abridged: (§1)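 500 cells/well; 11-pt dose curve; 48 h, standard incubator; CellTiter-Glo luminescence after 15 min RT; DMSO/empty-well normalization; AUC plus Z-AUC (mean-centered within each line).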
(In general: In ATP-based viability assays light output follows the ATP content of the culture.)

Assay [5] in a line: BET inhibitor-based combinations targeting novel dependencies in MECOM-rearranged (r) AML: OCI-AML3 cell line (AID 2202232). Note: nearly all actives have a fitted effect of over 35% in size. Note: potency is the fitted concentration of half-maximal effect. As to conditions: Potency: OCI-AML3 viability. The procedure, abridged:
as §1

The nature of assay [6]: BET inhibitor-based combinations targeting novel dependencies in MECOM-rearranged (r) AML: MV-4-11 cell line (AID 2202233). Note: nearly all actives have a fitted effect of over 45% in size. Note: potency is the fitted concentration of half-maximal effect. The essentials:
(§2)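 Cells were plated at 500 per well and exposed to each drug across an 11-point dose range for 48 hr at standard incubator conditions. Viability was read by CellTiter-Glo luminescence, and activity was expressed as AUC and per-cell-line Z-transformed AUC.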

Assay [7] can be described thus: BET inhibitor-based combinations targeting novel dependencies in MECOM-rearranged (r) AML: HNT-34 cell line (AID 2202234). Note: nearly all actives have a fitted effect of over 35% in size. Note: potency is the fitted concentration of half-maximal effect. The procedure, abridged: as §2
Assay [8] is described as follows: BET inhibitor-based combinations targeting novel dependencies in MECOM-rearranged (r) AML: UCSD-AML1 cell line (AID 2202235). Note: nearly all actives have a fitted effect of over 40% in size. Note: potency is the fitted concentration of half-maximal effect. The procedure, abridged: as §2
Assay [9] is described as follows: BET inhibitor-based combinations targeting novel dependencies in MECOM-rearranged (r) AML: AML-191 cell line (AID 2202236; note: nearly all actives have a fitted effect of over 35% in size; note: potency is the fitted concentration of half-maximal effect). The essentials:
as §1

A short description of assay [10]: BET inhibitor-based combinations targeting novel dependencies in MECOM-rearranged (r) AML: AML-194 cell line (AID 2202237; note: nearly all actives have a fitted effect of over 40% in size; note: potency is the fitted concentration of half-maximal effect). The essentials: as §1

One may read the viability as a read-out of living cells in per cent, often relative to untreated cells. For `Cc1cc(C(C)Nc2ccccc2)c2nc(N3CCOCC3)cc(=O)n2c1` (stereo not given), the activation in assay [1] was 9.6% and -9.82%. In addition, the Potency entry in assay [2] and in assay [3] was “inactive” in each case. Also, in assay [4], the viability is 91.4%. Further, the Potency is 2.63 µM (active) in [5]; 16.6 µM (active) in assay [6]; 16.6 µM (active) in assay [7]; 16.6 µM (active) in [8]; 18.6 µM (active) in assay [9]; 23.5 µM (active) in [10].

For the compound `O=C(c1ccc(Nc2nccc(-c3cc4ccccc4s3)n2)cc1)N1CCC(N2CCCC2)CC1`, the activation in [1] was -33.3%. The Potency result in assay [2] and in assay [3] was “inactive” each time. The Potency in assay [4] is 6.61 µM (active); in assay [5] it was 18.6 µM (active); in [6], 1.86 µM (active); in assay [7], 5.25 µM (active); in [8] it was 3.32 µM (active); in [9], 7.42 µM (active). Moreover, the Potency in assay [10] was 7.42 µM (active).

Turning to `CC(C)c1cnn2c(NCc3ccccc3)cc(N[C@@H](CO)[C@H](O)CO)nc12`, the Potency is 544 nM (active) and 1.51 µM (active) in assay [1]; 0.296 µM (active) in [4]; 0.468 µM (active) in [5]; 0.372 µM (active) in [6]; 0.296 µM (active) in assay [7]; 0.372 µM (active) in assay [8]. Besides, the Potency in assay [9] is 0.296 µM (active); in assay [10], 0.372 µM (active). Also, the Potency result in assay [2] and in assay [3] was “inactive” each time.

Regarding `C1=C/COCc2cc(ccc2OCCN2CCCC2)Nc2nccc(n2)-c2cccc(c2)COC/1`, the Potency in [1] is 15.3 µM (active); in assay [4], 4.17 µM (active); in assay [5] it was 3.32 µM (active); in [6], 0.0132 µM (active); in assay [7] it was 2.09 µM (active); in [8] it was 1.18 µM (active). The Potency in [9] was 1.86 µM (active); in [10], 2.35 µM (active). Moreover, the Potency entry in assay [2] and in assay [3] was “inactive” throughout.

As to `CNC(=O)c1ccccc1Nc1nc(Nc2ccc3c(c2OC)CCC[C@@H](N2CCN(CCO)CC2)C3)ncc1Cl`, the Potency is 9.53 µM (active) in assay [1] and 18.6 µM (active) in [4]. Moreover, the Potency entry in assay [2], in assay [3], in assay [5], in assay [6], in assay [7] and in assay [8] was “inactive” in each case. Besides, the Potency entry in assay [9] and in assay [10] was “inactive” in each case.

Regarding `COc1ccc(F)c(F)c1C(=O)c1cnc(NC2CCN(S(C)(=O)=O)CC2)nc1N`, the Potency in [1] is 2.73 µM (active) and 2.69 µM (active); in assay [4] it was 2.09 µM (active); in assay [5] it was 1.86 µM (active); in [6], 1.32 µM (active); in assay [7] it was 2.35 µM (active); in [8] it was 1.66 µM (active). Also, the Potency in assay [9] and in assay [10] was 2.09 µM (active) in each case. Moreover, the Potency entry in assay [2] and in assay [3] was “inactive” in each case.

On to `Nc1cc(C(F)(F)F)c(-c2cc(N3CCOCC3)nc(N3CCOCC3)n2)cn1`, for which the Potency in assay [1] is 1.69 µM (active); in [4] it was 4.17 µM (active); in [5], 1.86 µM (active); in assay [6], 2.35 µM (active); in assay [7], 1.66 µM (active); in [8] it was 1.18 µM (active). Besides, the Potency in assay [9] is 2.09 µM (active); in [10], 1.86 µM (active). For the same compound, the Potency entry in assay [2] and in assay [3] was “inactive” throughout.

For the compound `c1ccc(-c2ccc(CNc3nc(-c4ccccn4)nnc3-c3ccccc3)cc2)cc1`, in [1], the activation is -11.7%. For the same compound, the Potency entry in assay [2] and in [3] was “inactive” in each case. The Potency in assay [4] was 2.35 µM (active); in [5] it was 1.32 µM (active); in assay [6], 1.18 µM (active); in assay [7] it was 1.32 µM (active); in [8] it was 1.05 µM (active); in assay [9], 0.934 µM (active). Also, in [10], the Potency is 1.05 µM (active).

With `O=C1CCC[C@@H]2[C@H]3CCC[N+]4([O-])CCC[C@@H](CN12)[C@@H]34` (stereo not given in full), in assay [1], the activation was 7.08% and -17.9%. Also, the Potency entry in [2], in assay [3], in [5], in assay [6], in assay [7] and in [8] was “inactive” in each case. The Potency result in assay [9] and in assay [10] was “inactive” in each case. The viability in [4] is 118%.

As for `Cc1ccc(C(N)=O)cc1Nc1nccc(-c2cn(C(C)C)c3cnccc23)n1`, the Potency in assay [1] was 10.9 µM (active); in assay [4], 7.42 µM (active); in assay [5] it was 7.42 µM (active); in [6] it was 0.0833 µM (active); in [7], 2.95 µM (active); in assay [8], 4.68 µM (active). Moreover, the Potency in assay [9] is 5.25 µM (active); in [10] it was 8.33 µM (active). The Potency result in assay [2] and in assay [3] was “inactive” each time.

For `COc1ccc(CNc2nc(N(CCO)CCO)nc3c2ncn3C(C)C)cc1`, the Potency in [1] was 8.49 µM (active); in assay [4], 8.33 µM (active); in [5] it was 8.33 µM (active); in [6], 6.61 µM (active); in [7], 7.42 µM (active); in [8], 7.42 µM (active). The values for the Potency in assay [9] and in assay [10] were 3.32 µM (active) and 5.9 µM (active), respectively. Further, the Potency result in assay [2] and in assay [3] was “inactive” throughout.

In the case of `CNC(=O)c1cc(Oc2ccc(NC(=O)Nc3ccc(Cl)c(C(F)(F)F)c3)cc2)ccn1`, the activation in [1] is 4.11%. Further, the Potency result in assay [2] and in [3] was “inactive” each time. In addition, the Potency in assay [4] is 26.3 µM (active); in [5], 9.34 µM (active); in [6], 0.0132 µM (active); in assay [7], 10.5 µM (active); in [8], 18.6 µM (active); in assay [9] it was 14.8 µM (active). Also, the Potency in [10] was 16.6 µM (active).

`C=CC(=O)Nc1cc(Nc2nccc(-c3cn(C)c4ccccc34)n2)c(OC)cc1N(C)CCN(C)C`: the Potency was 3.79 µM (active) in assay [1]; 9.34 µM (active) in assay [4]; 3.72 µM (active) in assay [5]; 2.95 µM (active) in assay [6]; 5.25 µM (active) in assay [7]; 4.68 µM (active) in assay [8]. Also, the results for the Potency in assay [9] and in [10] were 8.33 µM (active) and 7.42 µM (active), respectively. Also, the Potency result in assay [2] and in assay [3] was “inactive” each time.

With `Cc1cnc(Nc2ccc(F)cc2Cl)nc1-c1c[nH]c(C(=O)N[C@H](CO)c2cccc(Cl)c2)c1`, the activation in assay [1] is 12% and 13.4%. Besides, the Potency result in [2] and in assay [3] was “inactive” in each case. Further, the Potency in [4] is 23.5 µM (active); in assay [5], 4.68 µM (active); in [6] it was 20.9 µM (active); in assay [7], 18.6 µM (active); in assay [8] it was 20.9 µM (active); in assay [9], 16.6 µM (active). In addition, in assay [10], the Potency was 18.6 µM (active).

On to `CCc1cc(C(N)=O)ccc1-n1nc(C(C)C)c2c(-n3cnc(-c4cnn(C)c4)c3)ccnc21`, for which the activation in assay [1] was 4.33%. The Potency result in assay [2] and in assay [3] was “inactive” throughout. Besides, the Potency is 2.95 µM (active) in [4]; 1.86 µM (active) in [5]; 0.662 µM (active) in assay [6]; 1.32 µM (active) in [7]; 1.86 µM (active) in assay [8]; 1.66 µM (active) in assay [9]. Also, the Potency in assay [10] was 1.48 µM (active).
